Screen size: about 320,000 compounds; about 2,100 (0.66%) were called active. Roughly 53% stayed inconclusive and do not appear here. The sample holds actives, similar compounds and a random draw of the others, so the mix is not that of the screen. Calls follow the shape of the dose curve; as a rule, active = well fitted inhibition curve with a large enough effect in the signal ratio, with a control signal flat (not every such curve was filed as active); inconclusive = small, poorly fitted or top-dose-only effect, or effect the other way, or a change in a side signal; inactive = flat fitted curve, though single readings scatter; the % refers to the signal ratio.
Potency is read from the fitted curve at half-maximal effect.

The nature of this assay: qHTS Assay for Lipid Storage Modulators in Drosophila S3 Cells.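 As to cell number change: cells counted by Cell Tracker Red CMTPX staining in the red channel.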 As to lipid storage change, negative = inhibition: % is scaled to controls: 0 for no effect and ±100 for the full control effect. Particulars: BODIPY lipid droplet fluorescence, 18-24 h, cells fed with added oleic acid; cell number change: measured here: cell count max response; series mostly up to 46.1 µM; lipid storage change, negative = inhibition: at the top concentration. The source says:
NIH Molecular Libraries Probe Production Centers Network [MLPCN] NIH Chemical Genomics Center [NCGC] MLPCN Grant: 1 R03 MH085686-01 Assay Submitter (PI): Beller, Mathias; Max-Planck-Institut fur Biophysikalische Chemie NCGC Assay Overview: Storing lipids as a reservoir for energy or the anabolism of elementary metabolites is a common feature of probably all cells and is conserved from bacteria to humans. The universal cellular lipid storage organelle is the so-called lipid storage droplet (LD). Although ubiquitous, LDs share a simple structure composed of a hydrophobic core that harbors the storage lipids, which is shielded by a droplet-specific phospholipid monolayer to which proteins are attached. The current model of LD biogenesis involves an incorporation of the lipid core into the membrane leaflets of the endoplasmic reticulum (ER) followed by a subsequent budding-like maturation of a LD, which ultimately pinches off. Once released, LD volume can increase by localized lipogenesis or fusion of existing droplet. Storage lipids are re-mobilized enzymatically by lipase activity. Lipase regulation in the adipocyte is heavily studied and involves multiple components including catecholamine signaling, the LD-associated proteins Perilipin and comparative gene identification (CGI-58) and at least two lipases named hormone sensitive lipase (HSL) and adipocyte triglyceride lipase (ATGL). LD regulation outside of the adipocyte is poorly understood and only few components are known. However, there is an urgent need to learn more about ectopic fat depots as mislocalized storage of lipids, for example in the liver or muscle, is an eminent health problem associated with insulin resistance or the metabolic syndrome. We developed a laser-scanning cytometer assay to enable 1,536-well screening and combined the results of the small molecules screen with an RNAi database based on lipid storage.
Triacsin C (Sigma-Aldrich T-4540), an inhibitor of long-chain fatty acyl CoA synthetase that blocks synthesis of triglycerides, was used as a positive control for lipid under-storage. A total of 23 nL of compound solution of different concentrations were transferred to the assay plates using a Kalypsys pin tool equipped with a 1,536-pin array containing 10-nL slotted pins (FP1S10, 0.457-mm diameter, 50.8 mm long; V&P Scientific). One microliter of oleic acid (400 uM) was added, and the plate was lidded with stainless steel rubber gasket lined lids containing pinholes. […] Fluorescence was detected by excitation of the fluorophores with a 488-nm laser on an Acumen Explorer (TTP Lab Tech). The total intensity in channel 2 (500-530 nm) reflected lipid droplet accumulation. Cells were detected using channel 3 (575-640 nm) with 5-um width and 100-um depth filters. The ratio of the number of objects in PMT channel 2 over the number of objects in PMT channel 3 was also calculated. Percent activity was computed relative to an internal control (100% inhibited lipid droplet deposition due to the presence of 20 uM Triacsin C), which was added to 32 wells/plate.
In general terms: Quantitative high-throughput screening tests each substance at several concentrations.
On to `Oc1cccc(CCC2CCCCN2Cc2cn[nH]c2-c2ccc3c(c2)OCO3)c1` (configuration not stated), for which the “lipid storage change, negative = inhibition” value was 16.7% (inactive) and the cell number change was 7.37%. For `CCOCCCNC(=O)c1oc2ccc(S(=O)(=O)N3CCOCC3)cc2c1C`, the Potency is 18.4 µM (active).

On to `COc1ccccc1NC(=O)COC(=O)/C=C/c1ccc2c(c1)OCO2`, for which the “lipid storage change, negative = inhibition” value was 3.62% (inactive) and the cell number change turned out to be 18%. In the case of `CC(C)(C)OC(=O)NCCCC(CCCNC(=O)OC(C)(C)C)C(=O)O`, the Potency was 16.4 µM (active) and the cell number change is -6.12%.

Consider `COCc1nnc(NC(=O)CSc2ccccc2)s1`, for which the “lipid storage change, negative = inhibition” value is 7.39% (inactive) and the cell number change is -1.84%. Consider `COc1ccc(S(=O)(=O)N(C(=O)c2ccncc2)c2ccc(OC(=O)c3ccncc3)cc2)cc1`, for which the “lipid storage change, negative = inhibition” value was 2.27% (inactive) and the cell number change came to -3.33%. As to `COC(=O)c1c(C)[nH]c(C(=O)CN2C(=O)NC3(CCOc4ccccc43)C2=O)c1C` (configuration not stated), the “lipid storage change, negative = inhibition” value is 20.8% (inactive) and the cell number change was -21.7%.

Consider `COc1ccc(N2C(=O)/C(=C/c3ccc([N+](=O)[O-])cc3)N=C2C)c(OC)c1`, for which the “lipid storage change, negative = inhibition” value was 12.2% (inactive) and the cell number change came out at -0.57%. Consider `O=C(NCc1nnc(SCC(=O)N2CCc3ccccc32)o1)c1cccs1`, for which the “lipid storage change, negative = inhibition” value is 2.4% (inactive) and the cell number change stood at -1.06%.

Consider `COc1ccc(CCNC(=O)CN2C(=O)c3ccccc3S2(=O)=O)cc1OC`, for which the Potency was 23.1 µM (active) and the cell number change is -27.6%. For the molecule `O=S(=O)(c1cccs1)N1CCN(S(=O)(=O)c2cccs2)CC1`, the “lipid storage change, negative = inhibition” value was 0.709% (inactive) and the cell number change was 5.37%. With `O=C(CSc1ncn[nH]1)c1ccc(OC(F)F)cc1`, the “lipid storage change, negative = inhibition” value is 14.1% (inactive) and the cell number change came to 6.27%. On to `CCSc1nc2ccccc2n1CCC(=O)O`, for which the call was inactive. For `Cc1ccc(Cc2cnc(NC(=O)c3cccs3)s2)cc1`, the “lipid storage change, negative = inhibition” value was -11.2% (inactive) and the cell number change is -12.1%. Turning to `CC(=O)Nc1ccc(OCC(=O)N2CCC(Cc3ccccc3)CC2)cc1`, the “lipid storage change, negative = inhibition” value is -0.754% (inactive) and the cell number change turned out to be -1.18%. Take `Cc1cccc(NC(=O)c2cccc(N3C(=O)CCC3=O)c2)c1`: the “lipid storage change, negative = inhibition” value was 7.07% (inactive) and the cell number change was -21.8%. With `Cc1c(C(=O)NCc2cccnc2)sc2nc(-c3ccccc3)cn12`, the “lipid storage change, negative = inhibition” value was -2.55% (inactive) and the cell number change is -2.88%. Regarding `Cc1ccc(NS(=O)(=O)c2ccc(CCC(=O)NCc3ccccn3)cc2)cc1`, the Potency was 2.59 µM (active) and the cell number change is -13.1%. Turning to `COc1ccccc1N(CC(=O)Nc1ccc(Cc2ccncc2)cc1)S(=O)(=O)c1ccccc1`, the Potency is 7.31 µM (active) and the cell number change was 27.6%. As to `COC(C(=O)Nc1ccnn1C1CCN(Cc2ccc(C)s2)CC1)c1ccccc1` (configuration not stated), the “lipid storage change, negative = inhibition” value is 4.04% (inactive) and the cell number change worked out at -1.51%. For `Cc1ccccc1C(=O)N1CCN(c2ccc(NC(=O)c3cccnc3)cc2)CC1`, the “lipid storage change, negative = inhibition” value is -0.627% (inactive) and the cell number change was 24.6%.

As to `COc1ccc(-c2cc(C(=O)NN)[nH]n2)cc1OC`, the “lipid storage change, negative = inhibition” value is 0.0767% (inactive) and the cell number change came out at 0.0556%. On to `CC(=O)/C=C\c1ccccc1OC(=O)c1cc2ccccc2oc1=O`, for which the “lipid storage change, negative = inhibition” value was -11.6% (inactive) and the cell number change was -9.71%.

In the case of `O=c1[nH]c(CN2CCN(c3ccc(F)cc3)CC2)nc2ccccc12`, the “lipid storage change, negative = inhibition” value was 9.13% (inactive) and the cell number change is -21.1%. Turning to `Cc1ccc(-c2nc(CSc3nc4ccccc4c(=O)n3C)cs2)cc1`, the “lipid storage change, negative = inhibition” value is -7.82% (inactive) and the cell number change is 13.2%. Turning to `CC(C)CN(C(=O)CCC(=O)OCC(=O)N(C)c1ccccc1)c1c(N)n(CC(C)C)c(=O)[nH]c1=O`, the “lipid storage change, negative = inhibition” value was 16.2% (inactive). `O=C(N/C(=C\c1ccccc1)C(=O)N1CCOCC1)c1ccco1`: the molecule was classed as inactive and the cell number change stood at 1.67%.

For the molecule `O=C(c1ccc(F)cc1)C1CCN(C(=O)Nc2ccc(F)cc2F)CC1`, the molecule was classed as inactive and the cell number change is 14.5%. With `O=C(Nc1ccncc1)C1CCN(S(=O)(=O)c2cccc(C(F)(F)F)c2)CC1`, the “lipid storage change, negative = inhibition” value was 9.54% (inactive) and the cell number change was -3.08%.

In the case of `Cc1ccc(OCc2ccc(C(=O)NCC3CCCO3)cc2)cc1` (configuration not stated), the “lipid storage change, negative = inhibition” value was 8.3% (inactive) and the cell number change worked out at 13.4%.

`Cc1ccc(OCc2nnc(NC(=O)OCC(C)C)s2)c(C)c1`: the molecule was classed as inactive. Same read-out and setting: as for `CC1(C)Cc2c(c(-c3ccccc3)nc3sc4c(=O)[nH]c(=S)[nH]c4c23)CO1`, the entry is “inactive”.

Regarding `O=C1CC(C(=O)Nc2cc(Cl)ccc2Cl)n2ncnc2N1` (configuration not stated), the cell number change is -2.1% and the lipid storage change, negative = inhibition is 6.51% [at 9.22 µM] (inactive). Turning to `Cc1ccc(C(=O)C(OC(=O)CCC(=O)Nc2cccc(C)c2)c2ccccc2)cc1` (configuration not stated), the “lipid storage change, negative = inhibition” value is -7.6% (inactive) and the cell number change came to -1.69%. `Cc1cc([N+](=O)[O-])nn1CC(=O)NC(C)c1ccccc1` (configuration not stated): the “lipid storage change, negative = inhibition” value was 8.15% (inactive) and the cell number change turned out to be -17.7%. With `c1ccc(CNc2ccc(CNc3ncn[nH]3)cc2)cc1`, the “lipid storage change, negative = inhibition” value is 2.01% (inactive) and the cell number change turned out to be 13.8%. Take `COc1cc(N)c(Br)cc1C(=O)O`: the outcome was inactive. On to `CC(CNC(=O)CN1C(=O)c2cccnc2Oc2ccc(Cl)cc21)c1ccccc1` (configuration not stated), for which the Potency is 20.6 µM (active) and the cell number change is -20.3%. On to `O=C(O)CCc1ccc(-c2ccc(Br)cc2)n1Cc1ccco1`, for which the Potency was 6.51 µM (active) and the cell number change was -8.78%.

With `CCOC(=O)c1sc(=S)n(-c2ccccc2)c1N`, the “lipid storage change, negative = inhibition” value is -10% (inactive) and the cell number change is -17.5%. Consider `COc1ccccc1CNC(=O)c1cccs1`, for which the “lipid storage change, negative = inhibition” value is 14.8% (inactive) and the cell number change is -14%. As for `COc1ccc(/C=N/NC(=O)c2nc(-c3ccccc3)cc(-c3ccccc3)n2)cc1`, the “lipid storage change, negative = inhibition” value is -12.8% (inactive) and the cell number change turned out to be -21.2%. Regarding `O=c1oc(-c2ccccc2)nc2sc3c(c12)CCCC3`, the result was inactive. For `CC1CCC(=O)N(CCSc2ccccc2)CC1` (configuration not stated), the molecule was classed as inactive.

Consider `O=C(/C=C/Nc1ccc(Br)cn1)c1cccc(OC(F)F)c1`, for which the “lipid storage change, negative = inhibition” value is 0.169% (inactive) and the cell number change was 16.6%. On to `COC(=O)C1=C(C)N(C2CCCC2)C(=O)C1(NC(C)=O)C(F)(F)F` (configuration not stated), for which the molecule was classed as inactive. Turning to `Cc1ccc(C(=O)Nc2cccc(C(F)(F)F)c2)cc1NC(=O)c1nccnc1N`, the “lipid storage change, negative = inhibition” value is -14.7% (inactive) and the cell number change was -18.4%. As to `Cc1ccnc2nc(C(=O)OCC(=O)N(CC(C)C)C3CCS(=O)(=O)C3)nn12` (configuration not stated), the “lipid storage change, negative = inhibition” value was 9.53% (inactive) and the cell number change worked out at 2.08%.

`Cc1cc(OCC(=O)NCCCn2ccnc2)c2c(C)c(C)c(=O)oc2c1`: the Potency is 13 µM (active). For `O=c1cc2c(n[nH]1)CCCC2`, the Potency was 0.58 µM (active) and the cell number change was -2.03%. As for `COc1ccccc1OCCC(=O)Nc1cccc(S(=O)(=O)N2CCCCC2)c1`, the “lipid storage change, negative = inhibition” value is 14.9% (inactive) and the cell number change was 9.54%.

These data come from PubChem BioAssay AID2685 (National Center for Advancing Translational Sciences (NCATS), 2010).
